Consider 14 molecules from article PMC5540273 (PLoS ONE, 2017).
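Further: KINOMEscan kinase panel screen.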

For the assay, the system named is LIMK2. To be noted: concentration: 1 μM, replicates: in singlicate; n = 1.
For `COC(=O)C(Cc1ccccc1)NC(=O)NC1CCN(c2ccnc(Nc3ccc(F)cc3)n2)C1` (centres unmarked) [GSK1379714], the “%Inh” value stood at 9%. On to `CSc1ccc(-c2nc3n(c2-c2ccncc2)CCC3)cc1` [SKF-105561], for which the “%Inh” value was found to be 0%. As for `COc1ccc(Nc2nccc(N3CCC(NC(=O)c4cc5ccccc5s4)C3)n2)cc1` (centres unmarked) [GSK1379738], the “%Inh” value was 17%. In the case of `Cc1ccc(NC(=O)Nc2ccc(Cl)cc2)cc1-c1ccc(C(=O)Nc2ccncc2)cc1` [GSK1398472], the “%Inh” value worked out at 67%. Consider `CC(C)c1ccc(O)cc1Nc1ccnc2ccc(C(F)(F)F)cc12` [GW482059], for which the “%Inh” value worked out at 0%. The same measure for `COC(=O)c1cccc(NC(=O)NC2CCN(c3ccnc(Nc4ccc(F)cc4)n3)C2)c1` (centres unmarked) [GSK1379725]: 0%; for `O=c1cc(N2CCOCC2)nc2n(Cc3ccccc3F)ccn12` [GSK2297428]: 1%. As to `Cc1ccccc1-c1cc(-c2c[nH]nc2-c2ccccn2)ccn1` [GW680061], the “%Inh” value is on record as 0%. With `COc1ccc(Nc2nccc(NCCNC(=O)Nc3cc(C)ccc3C)n2)cc1` [GSK1379899], the “%Inh” value came out at 0%.

As for `FC(F)(F)c1ccccc1-c1cc(-c2c[nH]nc2-c2ccccn2)ccn1` [GW679396], the “%Inh” value worked out at 0%. The same measure for `Cc1ccccc1Cn1ccn2c(=O)cc(N3CCOCC3)nc12` [GSK2269905]: 0%; for `Cc1ccc(NC(=O)Nc2ccc(Cl)c(C(F)(F)F)c2)cc1-c1ccc(C(=O)Nc2ccncc2)cc1` [GSK1398470]: 14%. Take `CCc1ccc(-c2ccc3c(c2)-c2n[nH]cc2S(=O)(=O)N3C)cc1`: the “%Inh” value came to 0%. As for `CNCc1ccc2nc(NC(=O)c3ccc(C(C)(C)C)cc3)cn2c1`, the figure is 0%.
